Assay outcomes as filed in PubChem BioAssay.
This is a sample that favours compounds with a hit; in the whole collection about 2.3% have one here.
Tau fluor counter – counter-screen for tau fibril formation inhibitors; tau K18 P301L Alexa594 fluorescence, heparin fibrillization; Potency, µM (doses to about 57.7 µM), for the others: top-dose activity change, negative = decrease; 280,000 compounds, 0.93% hits; AID 1463; also: potency is read from the fitted curve at half-maximal effect; nearly all actives have a fitted effect of over 55% in size
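Human tau K18 P301L (15 uM unlabeled, 0.24 uM Alexa 594-labeled) in 100 mM sodium acetate pH 7 with 20 uM heparin, 6 hr at 37 C. ThT 30 uM added, 1 hr ambient; Alexa 594 FP and total fluorescence read at 555/632 nm.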
USP1-UAF1 inh – blocks the human USP1/UAF1 deubiquitinase complex. O94782. recombinant USP1/UAF1, Ub-Rhodamine cleavage fluorescence. Potency, µM (series often up to 57.1 µM), without a hit: at the highest dose activity change, negative = inhibition, most hits filed as inhibitors. 390,000 compounds, 0.23% hits; also: potency is read from the fitted curve at half-maximal effect; nearly all actives have a fitted effect of over 60% in size
Target sequence (O94782 whole entry, looked up): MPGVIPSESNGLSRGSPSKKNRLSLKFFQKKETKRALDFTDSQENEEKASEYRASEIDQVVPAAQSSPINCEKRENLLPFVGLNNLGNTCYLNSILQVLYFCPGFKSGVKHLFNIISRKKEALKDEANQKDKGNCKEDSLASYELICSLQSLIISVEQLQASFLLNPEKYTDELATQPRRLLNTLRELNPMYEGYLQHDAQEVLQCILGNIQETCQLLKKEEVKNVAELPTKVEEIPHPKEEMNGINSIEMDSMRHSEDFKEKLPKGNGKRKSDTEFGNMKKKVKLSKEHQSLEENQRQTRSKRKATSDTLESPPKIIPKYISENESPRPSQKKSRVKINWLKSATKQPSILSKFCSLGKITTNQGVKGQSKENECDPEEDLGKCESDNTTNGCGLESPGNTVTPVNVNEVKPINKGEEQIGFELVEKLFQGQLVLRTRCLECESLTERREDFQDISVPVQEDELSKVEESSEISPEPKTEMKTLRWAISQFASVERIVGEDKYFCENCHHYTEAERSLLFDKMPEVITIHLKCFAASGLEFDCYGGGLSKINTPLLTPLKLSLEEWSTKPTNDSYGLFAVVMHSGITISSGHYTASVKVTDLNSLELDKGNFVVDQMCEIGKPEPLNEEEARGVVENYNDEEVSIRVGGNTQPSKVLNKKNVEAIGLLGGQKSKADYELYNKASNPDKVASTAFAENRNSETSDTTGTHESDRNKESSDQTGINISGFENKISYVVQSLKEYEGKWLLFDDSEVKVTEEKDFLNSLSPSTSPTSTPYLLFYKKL
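In this screen, compounds sit with the deubiquitinase complex (1nM) for 15 min at room temperature before Ub-Rho is added at 150nM final. Fluorescence rise is then followed for 6 reads every 60 seconds.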
Tau fibril ThT – blocks human tau fibril formation measured by thioflavin T | recombinant tau K18 P301L, heparin-induced fibrillization, ThT fluorescence | 270,000 compounds, 2.1% hits | Potency, µM (titrated, usually from 57.4 µM), for the others: at the highest dose activity, negative = inhibition, hits mostly inhibitors | P10636; also: potency is read from the fitted curve at half-maximal effect; nearly all actives have a fitted effect of over 55% in size
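ThT emission at 510 nm, taken 1 hr after adding 30 uM dye, quantifies aggregates formed when 20 uM heparin acts on human tau K18 P301L for 6 hr at 37 C.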
FBPA coupling cs – inhibits coupling enzyme system, counter-screen for aldolase hits; coupling enzyme system counterscreen, AmpLite Red fluorescence; activity change, negative = inhibition, % at 58.2 µM, hits read low; 290,000 compounds, 0.67% hits; AID 2472; in the data active = activity change below about -30%
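Compounds tested against the coupling enzymes alone at 57.5 uM final; readout was AmpLite Red fluorescence (525/598 nm) after 20 min at RT.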
Tau FP inhib – tau fibrillization inhibition (FP) | AID 1468 | P10636 | K18 P301L tau heparin fibrillization, Alexa594 FP, 6 h | 280,000 compounds, 0.39% hits | Potency, µM (titrated, usually from 57.7 µM), without a hit: top-dose activity, negative = inhibition, hits mostly inhibitors; also: potency is read from the fitted curve at half-maximal effect; nearly all actives have a fitted effect of over 55% in size
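Compound effects on tau fibrillization are measured by Alexa 594 fluorescence polarization (ex 555, em 632 nm). K18 P301L tau is used at 15 uM with 0.24 uM labeled tracer, and 20 uM heparin induces aggregation over 6 hr at 37 C.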
The depositor's hits bear a star; ! = repeats disagree; [ ] = dose if it differs, or a comment. Unless noted, calls follow the shape of the dose curve; as a rule, active = well fitted curve in the direction sought with a large enough effect; inconclusive = small, poorly fitted or top-dose-only effect, or another doubt; inactive = no such curve, though single readings can be large; an effect the other way counts as inactive or inconclusive. % is scaled to controls: 0 for no effect and ±100 for the full control effect.

CCn1c(O)c(N=Nc2ccc(S(=O)(=O)N3CCOCC3)cc2)c(=O)n(CC)c1=S was read as Tau fluor counter -28%, USP1-UAF1 inh -13%, Tau fibril ThT 8.9µM*, FBPA coupling cs 5 and Tau FP inhib -12%.
COc1ccc(C2=C(C(C)=O)Sc3nnc(-c4ccc(Cl)cc4)n3N2C(C)=O)cc1OC was read as Tau fluor counter inconclusive, USP1-UAF1 inh -20%, Tau fibril ThT inconclusive and Tau FP inhib inconclusive.
COc1cc2c(cc1O)C[C@H]1NCCc3cc4c(c-2c31)OCO4 was read as Tau fluor counter inconclusive, USP1-UAF1 inh inconclusive, Tau fibril ThT 14µM*, FBPA coupling cs -31* and Tau FP inhib -4%.
NCCc1c[nH]c2ccc(OCc3ccccc3)cc12 was read as Tau fluor counter 13µM*[quencher], USP1-UAF1 inh -5%, Tau fibril ThT -19%, FBPA coupling cs -1 and Tau FP inhib 8%.
O=c1[nH]c(=S)n(-c2ccc(Cl)cc2)c(O)c1C=Nc1ccc(N2CCOCC2)cc1 was read as Tau fluor counter inconclusive, USP1-UAF1 inh inconclusive, Tau fibril ThT 25µM*, FBPA coupling cs -5 and Tau FP inhib -7%.
Screening CN1C2CCC1/C(=C/c1ccccn1)C(=O)/C2=C\c1ccccn1 returned Tau fluor counter -1%, USP1-UAF1 inh -15%, Tau fibril ThT 4.5µM*, FBPA coupling cs 4 and Tau FP inhib inconclusive.
Screening CCOCCCn1c(N)c(C(=O)Nc2sc3c(c2C(=O)OC)CCCC3)c2nc3ccccc3nc21 returned Tau fluor counter inconclusive, USP1-UAF1 inh -22%, Tau fibril ThT inconclusive, FBPA coupling cs -45* and Tau FP inhib inconclusive.
For O=[N+]([O-])c1c(Cl)c(Cl)c(Cl)c(Cl)c1Cl the results were USP1-UAF1 inh -14%.
Screening COC(=O)c1nc(-c2ccc3c(n2)C(=O)C(N)=C(OC)C3=O)c(N)c(-c2ccc(OC)c(OC)c2O)c1C returned Tau fluor counter inconclusive, USP1-UAF1 inh 7.1µM*, FBPA coupling cs -37* and Tau FP inhib inconclusive.
Screening C[C@@H]1O[C@@H](O[C@H]2CC[C@@H](O[C@H]3[C@H](O)C[C@H](c4ccc5c(c4O)C(=O)C4=C(C5=O)[C@@]5(O)C(=O)C[C@](C)(O[C@H]6CC[C@H](O[C@H]7C=CC(=O)[C@H](C)O7)[C@H](C)O6)C[C@@]5(O)C=C4)O[C@@H]3C)O[C@H]2C)C=CC1=O returned FBPA coupling cs -74*.
For O=[N+]([O-])c1ccc(NCc2ccccc2)c2nonc12 the results were Tau fluor counter -14%, USP1-UAF1 inh 22µM*, Tau fibril ThT -10%, FBPA coupling cs -12 and Tau FP inhib 2%.
`CN1CCN(c2ncc(C=O)s2)CC1` gave Tau fluor counter -1%, USP1-UAF1 inh -2%, Tau fibril ThT 6%, FBPA coupling cs -37* and Tau FP inhib 9%.
`O=C1C=CC(=O)c2c(O)cccc21` gave Tau fluor counter 7.1µM*[quencher], Tau fibril ThT 11µM*, FBPA coupling cs -26 and Tau FP inhib inconclusive.
`CC(C)=CCCC(C)C1CC[C@@]2(C)C3=C(CC[C@@]12C)C1(C)CCC(O)C(C)(C)C1CC3` (stereo partly specified) gave Tau fluor counter -12%, Tau fibril ThT inconclusive, FBPA coupling cs 1 and Tau FP inhib -7%.
`CCOc1cccc(OCC)c2c(C)[n+](CC3CCCO3)c(C)c1-2` (stereo unspecified) gave Tau fluor counter inconclusive, USP1-UAF1 inh inconclusive, Tau fibril ThT 20µM*, FBPA coupling cs -23 and Tau FP inhib inconclusive.
Cc1cc(NS(=O)(=O)c2ccc(N)cc2)no1 was read as Tau fluor counter 1%, USP1-UAF1 inh 13%, Tau fibril ThT -3%, FBPA coupling cs 3 and Tau FP inhib inconclusive.
Nc1cc(Cl)c2nonc2c1[N+](=O)[O-] was read as Tau fluor counter inconclusive, USP1-UAF1 inh -22%, Tau fibril ThT 11µM*, FBPA coupling cs -15 and Tau FP inhib -11%.
For CCN1C(=O)NC(=O)/C(=C/c2cc(C)n(-c3sc(C)c(C)c3C#N)c2C)C1=O the results were Tau fluor counter 17%, USP1-UAF1 inh -12%, Tau fibril ThT inconclusive, FBPA coupling cs -37* and Tau FP inhib 4%.
`COc1ccc(CC2c3cc(OC)c(OC)cc3CCN2C)cc1O` (stereo unspecified) gave Tau fluor counter -6%, USP1-UAF1 inh -29%, Tau fibril ThT -10%, FBPA coupling cs -1 and Tau FP inhib -6%.
For CC(C)c1ccc(N2C(=O)NC(=O)/C(=C\c3cnc(-c4ccccc4)nc3)C2=O)cc1 the results were Tau fluor counter -19%, USP1-UAF1 inh -4%, Tau fibril ThT 22µM*, FBPA coupling cs 11 and Tau FP inhib inconclusive.
`COc1ccccc1N=c1scc(-c2ccc(S(=O)(=O)N3CCCC3)cc2)n1C` gave Tau fluor counter inconclusive, USP1-UAF1 inh -7%, Tau fibril ThT inconclusive and Tau FP inhib 10%.
Screening CN(CCc1ccc(Cl)c(Cl)c1)[C@@H]1CCCC[C@@H]1N1CCCC1 returned Tau fluor counter inconclusive, Tau fibril ThT inconclusive and Tau FP inhib 0%.
Screening Cc1ccc(N/N=C/c2c(O)n(-c3ccccc3)c(=O)[nH]c2=O)cc1 returned Tau fluor counter inconclusive, USP1-UAF1 inh -12%, Tau fibril ThT 16µM*, FBPA coupling cs 0 and Tau FP inhib inconclusive.
For CC1=C[C@@H]2c3cccc4[nH]cc(c34)C[C@H]2N(C)C1 the results were Tau fluor counter inconclusive, USP1-UAF1 inh inconclusive, Tau fibril ThT 16µM*, FBPA coupling cs -5 and Tau FP inhib -14%.
C=C1C(=O)O[C@@H]2C[C@@H](C)[C@@H]3C=CC(=O)[C@@]3(C)[C@@H](O)[C@H]12 was read as Tau fluor counter 8.9µM*![quencher], USP1-UAF1 inh inconclusive, Tau fibril ThT 3.5µM*, FBPA coupling cs 4 and Tau FP inhib 4µM*.
`O=C(N=Nc1c(O)n(C2OC(=O)c3ccccc32)c2ccccc12)c1ccco1` (stereo unspecified) gave Tau fluor counter -2%, Tau fibril ThT inconclusive, FBPA coupling cs 0 and Tau FP inhib 4%.
For CCn1cc(C(=O)NCCc2ccc(Cl)cc2)c(=O)c2cc(S(=O)(=O)N(C)C3CCCCC3)ccc21 the results were Tau fluor counter -13%, USP1-UAF1 inh inconclusive, Tau fibril ThT -5% and Tau FP inhib -12%.
Screening CON(C)C(=O)Nc1ccc(Br)c(Cl)c1 returned FBPA coupling cs -1.
`CN1CCN(c2ccc([N+](=O)[O-])c(NCc3ccco3)c2)CC1` gave Tau fluor counter -7%, USP1-UAF1 inh -20%, Tau fibril ThT inconclusive, FBPA coupling cs -1 and Tau FP inhib 5%.
